Rows were chosen to be rich in hits. Some 12% of all compounds tested hit in one or more screens of this group.
Pf growth 96h: inhibits malaria parasite growth, 96 h. Potency, µM (top dose mostly 28.7 µM), without a hit: top-dose activity change, negative = inhibition, usual class: inhibitors. 320,000 tested, 6.9% active. P. falciparum luciferase reporter growth, 96 h. AID 504834; also: % is scaled to controls: 0 for no effect and ±100 for the full control effect
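Readout is luminescence from an integrated firefly luciferase in P. falciparum. Red cells, 2% hematocrit and 0.05% parasitemia final, were cultured with compound through two parasite generations (96 hours) at 37 C, 5% CO2.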
Pf growth 48h: P. falciparum growth inhibition at 48 hours (one generation) | P. falciparum luciferase growth in erythrocytes, 48 h | AID 504832 | Potency, µM (doses to about 28.7 µM), for inactives: at the top dose activity change, negative = inhibition, most hits filed as inhibitors | 310,000 tested, 5.9% active; also: % is scaled to controls: 0 for no effect and ±100 for the full control effect
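First compound was added to culture medium, then infected red cells at 0.1% parasitemia and 2% hematocrit (final). After incubation at 37 C under 5% CO2, luciferase detection reagent was dispensed and light output recorded.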
Sm TGR block: blocks Schistosoma mansoni thioredoxin glutathione reductase; 360,000 tested, 3% active; purified TGR, DTNB reduction, TNB absorbance 405 nm; Potency, µM (titrated, usually from 114 µM), inactives show top-dose activity change, negative = inhibition, most hits filed as inhibitors; Q962Y6; also: % is scaled to controls: 0 for no effect and ±100 for the full control effect; nearly all actives have a fitted effect of over 60% in size
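Kinetic colorimetric format: TGR-catalysed, NADPH-driven DTNB reduction monitored via TNB absorbance. Enzyme dispensed at 20 nM; compound exposure 15 min at room temperature before reaction start.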
SARS PLpro yeast: blocks SARS-CoV papain-like protease in a yeast assay; 330,000 tested, 0.19% active; Potency, µM (titrated, usually from 32.9 µM), without a hit: at the highest dose activity, positive = growth rescue, usual class: activators; S. cerevisiae expressing SARS-CoV PLpro, growth rescue; AID 485353; calls by dose curve; also: 0% is about no effect; nearly all actives have a fitted effect of over 55% in size
An asterisk follows results filed as active; ? = inconclusive; . = no result shown; [ ] = dose if it differs, or a comment. Unless noted, calls follow the shape of the dose curve; as a rule, active = well fitted curve in the direction sought with a large enough effect; inconclusive = small, poorly fitted or top-dose-only effect, or another doubt; inactive = no such curve, though single readings can be large; an effect the other way counts as inactive or inconclusive. Potency is read from the fitted curve at half-maximal effect.

SMILES	Pf growth 96h	Pf growth 48h	Sm TGR block	SARS PLpro yeast
O=C(NCCCCc1ccccc1)c1ccccc1	?	3%	-3%	2%
COc1ccc(CNc2cccc3[nH]c(C(F)(F)F)nc23)cc1	21%	1.7µM*	32µM*	-2%
COc1ccccc1N(CC(=O)NCCSCc1ccco1)S(=O)(=O)c1ccccc1	0%	?	50µM*	0%
COc1ccc(Cl)cc1NC(=O)CNC(c1ccccc1)c1ccccc1	1.7µM*	?	15%	-6%
CC(C)CCN1CCN(Cc2ccc(C#CCCO)cc2)CC1CCO (stereo unspecified)	12µM*	-20%	3%	1%
O=C(OCn1ncc(Br)c(Br)c1=O)c1ccccc1Cl	.	-11%	1.3µM*	-29%
O=C1c2ccccc2CC1(Cc1ccccc1)Cc1ccccc1	?	13µM*	-16%	-37%
CCSc1nnc(NC(=O)CCNS(=O)(=O)c2cc(Br)cnc2N)s1	9.3µM*	?	-20%	1%
CN(CCOc1ccc(C=C2C(=O)NC(=O)NC2=O)cc1)c1ccccn1	66%	-18%	?	-1%
COc1ccc(C(c2sc3nc(C)nn3c2O)N2CCN(Cc3ccccc3)CC2)cc1OC (stereo unspecified)	0.83µM*	?	1%	1%
O=C(O)c1cccc(Nc2cc(Cl)c3nonc3c2[N+](=O)[O-])c1	-1%	?	0.35µM*	1%
CCOc1ccc(CCNC(=O)Cn2c(-c3cccs3)cc3ccccc32)cc1	.	.	1%	.
Cc1ccc(C2CCN(C(=O)Nc3ccc(Cl)c(Cl)c3)C2)cc1 (stereo unspecified)	.	.	2%	.
CCc1cc(C(c2ccncc2)N2CCN(C)CC2)c(NC(=O)c2ccccc2)s1 (stereo unspecified)	?	13µM*	-24%	-26%
CCOC(=O)C1=C(C)Nc2nc(C)nn2C1c1cc(OC)ccc1OC (stereo unspecified)	8.3µM*	17%	-6%	-3%
Cc1cc(Oc2ccccc2)nc(SCC(=O)Nc2ccccc2)n1	?	.	8%	-8%
Cc1ccc(-c2nn(-c3ccccc3)cc2C(=O)Nc2ccc(C)c(S(=O)(=O)N3CCOCC3)c2)cc1	?	10µM*	-1%	0%
O=C(CN1C(=O)CSc2ccc(S(=O)(=O)N3CCCCC3)cc21)NCc1ccc(F)cc1Cl	.	.	-4%	.
Cn1cc(-c2cc3n(n2)CCC(=O)N3CC(=O)NCc2ccccc2)c2ccccc21	.	.	-12%	.
O=C(CSc1cn(CC(=O)N2CCOCC2)c2ccccc12)Nc1ccccc1F	.	.	1%	.
COc1ccc(CNC(=O)Cn2nc3c(cc2=O)CCCC3)cc1	.	.	-3%	.
CCCCCC(=O)Nc1nc(C)c(-c2csc(Nc3ccccc3OCC)n2)s1	?	?	1%	-3%
OC(COc1ccc(Cl)cc1)CN1C2=NCCCN2c2ccccc21 (stereo unspecified)	?	5.2µM*	0%	-5%
O=C(CN(c1ccccc1)S(=O)(=O)c1ccc(F)cc1)NC1CCCCCC1	2.3µM*	4%	2%	0%
Cc1cc(C)n(-c2nnc(NC34CC5CC(CC(C5)C3)C4)nn2)n1	2.9µM*	3.3µM*	3%	-31%
SMILES	Pf growth 96h	Pf growth 48h	Sm TGR block	SARS PLpro yeast
COc1cc(/C=C/c2[nH]c(=O)[nH]c(=O)c2[N+](=O)[O-])cc(OC)c1O	?	-12%	-35%	-7%
C=C1CC2C(CC[C@]3(C)C(=O)CCC23)[C@]2(C)C=CC(=O)C=C12 (stereo partly specified)	13µM*	?	.	.
CCOC(=O)C1CCN(Cc2ccc(O)c(OC)c2)CC1	2%	31%	56µM*	0%
CC(C)CC(=O)Nc1c2c(nn1-c1cccc(Cl)c1)CS(=O)C2 (stereo unspecified)	27%	1%[0.00184 µM]	2%	-3%
Cc1ccc(-c2nc3s/c(=C\c4ccco4)c(=O)n3n2)cc1	-13%	-12%	?	-3%
CCOc1cccc(CN2CCC(n3nccc3NC(=O)CCCc3ccccc3)CC2)c1	?	10µM*	-2%	6%
COc1cccc(Cc2nc3ccccc3nc2SCC(=O)Nc2cc(OC)ccc2OC)c1	.	.	-25%	.
